Screens from PubChem BioAssay.
OPRM1-OPRD1 inv: inverse agonist of human OPRM1-OPRD1 heterodimerization; cell-based MOR-DOR heterodimer luminescence, inverse agonism; AID 504357; P35372+P41143; inhibition, % at 9.3 µM; hit rate 0.21% among 340,000; in the data active = inhibition above about 22%, passing the limit was not always enough;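 note: 0% = cells with DMSO and 100% = wells without cells with DMSO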
MOR-DOR ag: agonists of human mu-delta opioid receptor heterodimerization. P35372+P41143. activation, % at 9.3 µM. hit rate 0.3% among 340,000. cells, OPRM1-OPRD1 heterodimerization, luminescence; in the data active = activation above about 18%;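 note: 0% = vehicle-treated cells and 100% = reference agonist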
HTR5A inv ctr: counter-screen for OPRM1-OPRD1 inverse agonists: human HTR5A inverse agonism | P47898 | HTR5A cell line, luminescence | inhibition, % at 9.3 µM | hit rate 0.083% among 340,000 | AID 504634; in the data active = inhibition mostly above about 23%, no sharp cut-off; inactive = mostly below about 18%;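 note: 0% = cells with DMSO and 100% = no-cell wells with DMSO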
Target sequence (P47898 whole entry, looked up): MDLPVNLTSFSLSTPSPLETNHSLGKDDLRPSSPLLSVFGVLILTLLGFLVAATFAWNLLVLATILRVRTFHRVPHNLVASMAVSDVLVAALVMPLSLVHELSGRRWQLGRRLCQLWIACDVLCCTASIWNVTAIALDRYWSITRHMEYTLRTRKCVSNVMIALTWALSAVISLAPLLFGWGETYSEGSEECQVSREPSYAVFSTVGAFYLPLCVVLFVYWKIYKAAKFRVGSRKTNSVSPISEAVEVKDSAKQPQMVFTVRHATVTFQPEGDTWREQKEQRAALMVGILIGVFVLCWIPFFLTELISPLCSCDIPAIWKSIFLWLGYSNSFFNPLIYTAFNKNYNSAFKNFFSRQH
HTR5A ag ctr: HTR5A agonism, opioid heterodimer counter-screen. P47898. HTR5A agonist assay, luminescence, cell-based. activation, % at 9.3 µM. hit rate 0.61% among 340,000. AID 504692; in the data active = activation mostly above about 9.5%, no sharp cut-off; inactive = mostly below about 7.6%;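 note: 0% = cells with vehicle only and 100% = reference agonist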
An asterisk follows results filed as active. A selection: hits, their analogues and other compounds. The true share with any hit is near 1.1%.

SMILES | OPRM1-OPRD1 inv | MOR-DOR ag | HTR5A inv ctr | HTR5A ag ctr
CN(C)c1ccc(C=c2c3ccccc3n3c2c2c([n+]3C)CCCC2)cc1 | 16 | -3 | 2 | -1
CCCCSCCCNC(=O)C1CCC(CNS(=O)(=O)c2ccccc2)CC1 (configuration not stated) | -11 | 2 | -49 | 12*
CCC(=O)N1N=C(c2cccc(NS(C)(=O)=O)c2)CC1c1cccs1 (configuration not stated) | 16 | -3 | -38 | 14*
CSc1cccc(NC(=O)CNC(=O)c2ccc3c(c2)OCO3)c1 | 4 | -1 | 24 | 10*
Cc1cc(NC(=O)CSc2nccn2C)n(-c2ccccc2)n1 | -6 | 1 | -20 | 14*
COc1ccc(-c2nc3ncccn3c2Nc2ccc3c(c2)OCCO3)cc1 | -35 | 6 | 7 | 2
O=C(COc1ccccc1)N/N=C/c1ccc(O[C@@H]2O[C@H](CO)[C@@H](O)[C@H](O)[C@H]2O)cc1 | 11 | -2 | 4 | 13*
COc1ccc(C(C(=O)NC2CCCCC2)N(C(=O)CCl)c2ccc(Cl)cc2)cc1 (configuration not stated) | -479 | 89* | -106 | 66*
COc1ccc(CNc2nc(NCc3ccc(OC)c(OC)c3)n(C(=O)c3cccs3)n2)cc1OC | -8 | 1 | -22 | 14*
COc1ccccc1NC(=O)CS(=O)(=O)c1cccc2nsnc12 | 9 | -2 | 34 | 12*
COc1ccc(C(F)(F)F)cc1N/C=C/c1nnnn1-c1ccc2ccccc2c1 | -4 | 1 | -41 | 12*
COc1ccc(NC(=O)CN2C(=O)NC3(CCCc4ccccc43)C2=O)c(OC)c1 (configuration not stated) | 2 | -1 | 1 | 0
CCOC(=O)C1(CC2CCCCO2)CCN(Cc2nccn2-c2cccc(C)c2)CC1 (configuration not stated) | -64 | 13 | 6 | 4
C=CCN(CC=C)Cc1c(O)ccc2c1oc(=O)c1ccccc12 | 45* | -8 | 32 | -8
COc1ccccc1CNC(=O)CCC(=O)N1CCOc2ccc(C)cc21 | 10 | -2 | -14 | -2
c1ccc(-c2nn(-c3ccccc3)[n+](-c3ccccc3)n2)cc1 | 4 | -1 | 6 | -2
O=C1CCC(C(=O)N2CCCCCC2)CN1Cc1cccc(C(F)(F)F)c1 (configuration not stated) | 20 | -4 | -10 | 3
CCN1CCN(CCC(=O)Nc2cc(OC)cc(OC)c2)CC1 | 12 | -3 | -34 | 9.2*
Nc1nc(Br)c2c(F)cccc2c1-c1ccc(Cl)cc1 | -56 | 10 | -39 | 11*
CN1CCN(Cc2coc3c(Cl)cc(Cl)cc3c2=O)CC1 | 8 | -2 | 9 | -2
COc1cc(/C=C2\SC(=S)N(C(C(=O)O)c3ccccc3)C2=O)ccc1O (configuration not stated) | 17 | -3 | 20 | -7
Cc1ccc(CNC(=O)C2CC(=O)N(C3CCCC3)C2)cc1 (configuration not stated) | 6 | -2 | -4 | 0
O=C(Nc1ncccn1)c1cc(-c2cccc(Br)c2)nc2ccccc12 | 12 | -3 | -5 | 2
CC(C)C(NC(=O)c1ccc(C(C)(C)C)cc1)C(=O)NCCc1ccccn1 (configuration not stated) | -4 | 1 | -4 | 1
O=C(CCNC(=O)c1ccc(Br)cc1)Nc1ncccc1O | 17 | -3 | 4 | -2
SMILES | OPRM1-OPRD1 inv | MOR-DOR ag | HTR5A inv ctr | HTR5A ag ctr
COC(=O)c1cn(NC(=O)c2cccc(N(C)C)c2)c(=O)c2ccccc12 | -4 | 1 | -5 | 9.2*
COc1cccc(C(=O)COc2ccc3c(C)cc(=O)oc3c2)c1 | -5 | 1 | 15 | -4
NS(=O)(=O)c1ccc(NC(=O)COC(=O)c2cn(-c3ccccc3)nc2-c2ccc(F)cc2)cc1 | -19 | 4 | -43 | 12*
COc1cc2[nH]c3c(=O)n4c(nc3c2cc1OC)SCCC4 | 1 | 0 | -25 | 9.9*
Cc1ccc(Cl)cc1N1CCN(S(=O)(=O)c2ccc(-c3ccc(=O)[nH]n3)o2)CC1 | -49 | 10 | -13 | -3
COc1ccc(C(=O)N[C@H]2CCCCNC2=O)cc1OC1CCN(C(C)C)CC1 | -1 | 0 | 0 | -2
C=CCn1c(SCC(=O)Nc2ccc(C(=O)OC(C)C)cc2)nnc1-c1cccs1 | -19 | 3 | -18 | 9.0*
Cc1ccc(C)c(OCCC(=O)NNC(=O)Cn2nc(C)cc2C)c1 | 6 | -1 | -34 | 12*
Cc1nc(NC(C)(C)CO)c([N+](=O)[O-])cc1[N+](=O)[O-] | -43 | 6 | 3 | -1
CCOC(=O)c1ccc(S(=O)(=O)N2CCN(C(=O)c3cccc(S(=O)(=O)N4CC(C)OC(C)C4)c3)CC2)cc1 (configuration not stated) | 7 | -2 | 22 | -9
